Screens: PubChem, The Scripps Research Institute Molecular Screening Center
This is a sample that favours compounds with a hit; in the whole collection about 3.5% have one here.
GPR151 ag: activators of human GPR151. Q8TDV0. PathHunter beta-arrestin GPR151 cells, luminescence. activation, % at 11.2 µM. hit rate 1% among 650,000. AID 1508602; in the data active = activation above about 4.9%
Target sequence (Q8TDV0 whole entry, looked up): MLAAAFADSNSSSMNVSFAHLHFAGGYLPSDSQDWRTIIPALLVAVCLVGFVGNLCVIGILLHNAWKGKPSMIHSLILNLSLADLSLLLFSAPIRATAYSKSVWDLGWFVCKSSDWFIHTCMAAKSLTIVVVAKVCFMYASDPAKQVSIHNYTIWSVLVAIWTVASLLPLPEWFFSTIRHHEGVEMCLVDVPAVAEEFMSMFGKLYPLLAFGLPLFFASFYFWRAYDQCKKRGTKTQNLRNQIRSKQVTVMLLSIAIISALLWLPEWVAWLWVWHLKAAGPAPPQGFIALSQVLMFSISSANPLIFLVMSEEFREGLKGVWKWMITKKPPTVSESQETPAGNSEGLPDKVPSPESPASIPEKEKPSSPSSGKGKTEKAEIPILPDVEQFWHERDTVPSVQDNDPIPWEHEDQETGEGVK
TEAD-YAP inh: TEAD-YAP interaction inhibition; hit rate 1.4% among 640,000; HEK-TIYL cells, TEAD-Gal4/YAP UAS-luciferase luminescence; inhibition, % at 9.12 µM; in the data active = inhibition above about 32%
FBW7 act: activators of human E3 ligase FBW7. Q969H0. AlphaScreen FBW7–phospho-cyclin E peptide binding, activator screen. hit rate 0.13% among 650,000. normalized activity (activation), % at 26.1 µM; in the data active = normalized activity above about 1.9%;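 also: purified mutant Fbw7 with reduced substrate affinity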
MITF inh: blocks human microphthalmia-associated transcription factor; AID 1259374; hit rate 0.91% among 650,000; inhibition, % at 2.6 µM; AlphaScreen MITF homodimerization, bead proximity signal; in the data active = inhibition above about 50%
GPR151 conf act: confirmation of human GPR151 activators. activation, % at 11.2 µM. GPR151 PathHunter beta-arrestin cells, luminescence, 90 min; % of EA-reagent control over plate median. shares compounds with GPR151 ag. 6,700 tested, under 10 active;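 active = mean percent activation across replicates above the confirmation screen cutoff of 4.91%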
GPR119 counter: GPR119 activation, counter-screen for GPR151 activators; GPR119 PathHunter beta-arrestin cells, luminescence, 90 min; 0 = compound-well median, 100 = enzyme-acceptor control; shares compounds with GPR151 ag; activation, % at 11.2 µM; hit rate 0.3% among 6,700; AID 1508611;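 active = mean percent activation in the counterscreen above 29.09%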;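 also: counterscreen on off-target GPR119 to flag nonselective hits from the GPR151 activator screen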
A number is an active result; n = inactive; x = not tested or not shown; ! = a repeat was not active.

SMILES	GPR151 ag	TEAD-YAP inh	FBW7 act	MITF inh	GPR151 conf act	GPR119 counter
Cc1cnc(Nc2ccc(C(F)(F)F)cc2)nc1NCc1cccc(C(F)(F)F)c1	n	n	n	n	x	x
Cc1c2c(n(Cc3ccccc3)c1-c1ccccc1)C(c1ccccc1)Oc1ccccc1-2 (stereo not drawn)	n	n	n	n	x	x
CCOC(=O)CNC(=O)c1sc2nc(C)nc(N3CCCCC3)c2c1C	n	n	n	n	x	x
COC(=O)c1ccc(C2C3=C(CC(C)(C)CC3=O)N(c3cccc(C(F)(F)F)c3)C3=C2C(=O)CC(C)(C)C3)cc1	6.8	n	n	n	n	n
CCN1CCN(C(c2ccc(F)cc2)c2nnnn2Cc2ccccc2)CC1 (stereo not drawn)	n	n	n	n	x	x
CC(=O)c1ccc(NC(=O)COc2ccc(-c3ccccc3)cc2)cc1	n	n	n	n	x	x
COc1ccccc1NC(=O)CC(NCCCN1CCOCC1)C(=O)O (stereo not drawn)	n	n	n	n	x	x
NC[C@H]1O[C@H](O[C@H]2[C@H](O)[C@@H](O[C@H]3O[C@H](CO)[C@@H](O)[C@H](N)[C@H]3O)[C@H](N)C[C@@H]2N)[C@H](N)C[C@@H]1O	24!	n	n	n	n	n
FC(F)(F)c1cccc(CNc2nc(NCc3ccc4c(c3)OCO4)nc3c2ncn3-c2ccsc2)c1	n	n	n	n	x	x
CC(Oc1ccccc1)C(=O)Nc1ccccc1Br (stereo not drawn)	n	n	n	n	x	x
COC(=O)c1ccc(C(=O)OC)c(NS(=O)(=O)c2ccc(OC)c(Cl)c2Cl)c1	9.5	n	n	n	n	n
O=C(NCCN1CCOCC1)c1cncc(-c2cccs2)c1	7.3	n	n	n	n	n
CCCCOC(=O)c1ccc(NCN2C(=O)c3cccc([N+](=O)[O-])c3C2=O)cc1	n	n	n	n	x	x
CC(Oc1ccccc1)C(=O)Nc1ccccc1O (stereo not drawn)	5.3	n	n	n	n	n
COc1ccc(C(=O)N/N=C(\C)CC(=O)NCc2ccco2)cc1	n	n	n	n	x	x
Cc1ccccc1NC(=O)NC1(C(=O)N2CCN3CCCC3C2)CCCCC1 (stereo not drawn)	12	n	n	n	n	n
COc1cccc2cc3c(=O)n(-c4ccccc4)nc-3oc12	10.4	n	n	n	n	n
Nn1c(SCC(=O)Nc2cccc(F)c2)nnc1-c1ccc(Cl)cc1	6.2	n	n	n	n	n
O=C(Cc1cccc2ccccc12)NCC1(CO)CC1	n	n	n	n	x	x
Cc1ccc(NC(=O)NCC2(O)CCCC2)cc1C	7.5	n	n	n	n	n
COC(=O)c1c(NC(=S)Nc2cnccn2)sc2c1CCC(C)C2 (stereo not drawn)	n	n	n	n	x	x
CNC(=O)c1c(NC(=O)C(c2ccccc2)c2ccccc2)sc(C)c1C	n	n	n	n	x	x
CCOc1ccc(NC(=O)CC2S/C(=N\N=C(/C)c3ccc(Cl)cc3)NC2=O)cc1 (stereo not drawn)	6.7	n	n	n	n	n
COc1ccccc1NC(=O)CSc1nc2ccsc2c(=O)n1-c1ccc(Cl)cc1	5.6	n	n	n	n	n
O=C1CCCC2=C1C(c1ccccc1F)n1c(nc3ccccc31)N2 (stereo not drawn)	9.6	n	n	n	n	n
SMILES	GPR151 ag	TEAD-YAP inh	FBW7 act	MITF inh	GPR151 conf act	GPR119 counter
O=C(COc1ccccc1Cl)N/N=C\C=N/NC(=O)COc1ccccc1Cl	11.6	n	n	n	n	n
Cc1cnn(C(=S)NCc2ccco2)c1	5.1	n	n	n	n	n
O=[N+]([O-])c1ccc2ncnc(N3CCN(Cc4ccc5c(c4)OCO5)CC3)c2c1	12	35	n	n	n	n
COc1ccc(-c2csc3ncnc(NCCCO)c23)cc1	n	n	n	n	x	x
O=C(CCc1nnc(C2(c3ccc(Cl)cc3)CCC2)o1)NCc1ccccn1	5.1	n	n	n	n	n
COc1ccc2c(c1)c(=O)oc1cc(OCC(=O)O)ccc12	n	n	n	n	x	x
Cc1ccc(CN2CC34C=CC(O3)C(C(=O)NC3CCCCC3)C4C2=O)cc1 (stereo not drawn)	n	n	n	n	x	x
COc1ccc(-c2cc(C(=O)O)c3c(-c4ccc([N+](=O)[O-])cc4)[nH]nc3n2)c(OC)c1	n	n	n	n	x	x
Cc1ccccc1N(CC(=O)NCCc1ccc(Cl)cc1)S(=O)(=O)c1ccccc1	n	n	n	n	x	x
Cc1oc(-c2ccc(Cl)cc2)nc1CS(=O)CC(=O)NC(C)C (stereo not drawn)	9.4	n	n	n	n	n
CCCCNC(=O)C1Cc2ccccc2CN1S(=O)(=O)c1cccs1 (stereo not drawn)	5.7	n	n	n	n	n
CN1C(=O)C(C)(C)c2cc(S(=O)(=O)N3CCC(Cc4ccccc4)CC3)ccc21	n	n	n	n	x	x
CC(=O)Nc1ccc(NC(=S)NC(=O)c2ccccc2[N+](=O)[O-])cc1	6.4	n	n	n	n	n
CC(C)c1nc2ccccc2c2nn(CC(=O)N3CCN(C(=O)c4ccco4)CC3)c(=O)n12	15	n	n	n	n	n
Fc1ccc(C2Nc3ccc(Br)cc3C(c3ccccc3)O2)cc1 (stereo not drawn)	n	n	n	n	x	x
O=C(c1cc(Cl)ccc1[N+](=O)[O-])N1CCN(c2ncccn2)CC1	8.3	n	n	n	n	n
Cc1ccc(-c2ncn(-c3ccc(Nc4cc(Nc5ccccc5C(N)=O)c(C5CC5)cn4)cc3)n2)cn1	n	n	n	n	x	x
CC1CCCC(C)N1C(=O)Cn1ncc2c(=O)oc3ccccc3c21 (stereo not drawn)	n	n	n	n	x	x
Cc1ccc(C(=O)Nc2ccc(C(=O)CN3C(=O)CSC3=O)cc2)cc1	5.8	n	n	n	n	n
COc1ccc(NC(=O)c2sc(=S)[nH]c2N)cc1	5.0	n	n	n	n	n
CSc1ccc(CN2CCN(C3CCN(Cc4ccccc4)CC3)CC2)cc1	n	n	n	n	x	x
CCOC(=O)C1=C(C)N=C2SCC(=O)N2C1c1ccc(OC)c2ccccc12 (stereo not drawn)	n	n	n	n	x	x
COc1ccc(S(=O)(=O)Nc2ccc(F)c(F)c2)cc1C	13.8	n	n	n	n	n
CC(SC1=NCCN1S(=O)(=O)c1ccc(Cl)cc1)c1ccccc1 (stereo not drawn)	n	n	n	n	x	x
Cc1ccc(N2CC(NC(=O)C3CCCC3)CC2=O)cc1C (stereo not drawn)	5.5	n	n	n	n	n
SMILES	GPR151 ag	TEAD-YAP inh	FBW7 act	MITF inh	GPR151 conf act	GPR119 counter
CCOC(=O)CC1CSc2nc3sc4c(c3c(=O)n21)CCCC4 (stereo not drawn)	n	n	n	n	x	x
CC(=O)Nc1ccccc1NC(=O)C(C)Oc1cccc(C)c1 (stereo not drawn)	27	n	n	n	n	n
N#CCn1c(=O)n(Cc2ccc3c(c2)OCO3)c(=O)c2ccccc21	n	n	n	n	x	x
COc1ccc(CCNC(=O)CCCCCn2c(SCC(=O)c3ccc(Br)cc3)nc3ccsc3c2=O)cc1OC	n	n	n	n	x	x
CCCCC1CCC(C(=O)OCC(=O)c2ccc(-c3ccc(Br)cc3)cc2)CC1 (stereo not drawn)	6.6	n	n	n	n	n
COc1ccc2nc(Nc3nc(-c4cccnc4)cs3)sc2c1	n	n	n	n	x	x
CC(C)CCN1CCNC(=O)C1CC(=O)N1CCCCO1 (stereo not drawn)	n	n	n	n	x	x
Cc1ccc(CN2CCN(Cc3nc4ccccc4n3C)CC2CCO)cc1 (stereo not drawn)	19	n	n	n	n	n
C=CCc1ccc(O)c(-c2cc(CC=C)ccc2O)c1	n	n	n	n	x	x
CCOCCCNC(=O)C(NC(=O)c1ccc(=O)[nH]c1)c1ccccc1 (stereo not drawn)	5.0	n	n	n	n	n
